Key:
Test in all cases: PBM binding z-score (relative to random genomic background probes); higher = stronger binding; sequences stand for … in GC…GCGATTGACAGCGTAGAATGAAGG
[1] = test system: PPARg:RXRa IVT, anti-PPARg (NR concentration 270 nM, RXRa partner concentration 90 nM)
In short: (§1)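 Custom Agilent 4×180K protein-binding microarrays carried double-stranded probes. Their 34-nt variable regions held direct-repeat seeds, single-nucleotide variants, half-site ablations and random human genomic background sequences. Arrays were incubated 1 h with ligand-free nuclear receptor dimers in PBS pH 7.4, 2% milk, 0.02% Triton X-100, 1 mM DTT, 0.2 mg/mL BSA and 0.4 mg/ml salmon testes DNA. Antibodies against each partner (one per run) detected binding, and scanned fluorescence was regression-normalized. Binding z-scores use random background probes as reference.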

[2] = test system: PPARg DBDmut:RXRa IVT, anti-PPARg (DBD mutation: PPARg1 K132A/R137A, NR concentration 270 nM, RXRa partner concentration 90 nM)
In short: as §1

[3] = test system: PPARg DBDmut IVT, anti-PPARg (DBD mutation: PPARg1 K132A/R137A, NR concentration 270 nM)
In short: as §1

[4] = test system: PPARg homodimer (NR concentration 180 nM)
In short: as §1

[5] = test system: PXR:RXRa (NR concentration 270 nM, RXRa partner concentration 90 nM)
In short: as §1

[6] = test system: PXR homodimer (NR concentration 270 nM)
In short: as §1

[7] = test system: RARa:RXR (NR concentration 270 nM, RXRa partner concentration 90 nM)
In short: as §1

[8] = test system: RARa homodimer (NR concentration 270 nM)
In short: as §1

[9] = test system: RARb:RXRa (NR concentration 270 nM, RXRa partner concentration 90 nM)
In short: as §1

[10] = test system: RARb homodimer (NR concentration 270 nM)
In short: as §1

Sequence	PBM binding z-score [1]	PBM binding z-score [2]	PBM binding z-score [3]	PBM binding z-score [4]	PBM binding z-score [5]	PBM binding z-score [6]	PBM binding z-score [7]	PBM binding z-score [8]	PBM binding z-score [9]	PBM binding z-score [10]
TCTCGGAGGACACCAAAGGTCAGAGCTCGACATC	1.71	-0.171	-0.615	3.42	4.41	0.454	4.86	1.44	4.21	4.64
TAGCCTAGGTCATGCGGGACAGTATAGTGTCGGC	3.2	0.574	0.484	1.45	1.82	-0.102	2.58	-0.0247	3.72	2.99
TCTCGGAGGAAACGAAAGGTCAGAGCTCGACATC	0.961	-0.0511	-0.298	2.23	3.7	0.181	4.48	1.31	3.73	4.28
TAGCCTAGGTCACATCGGGCCAGTATACGCTATA	3.51	0.246	-0.263	0.979	2.26	-0.395	2.25	-0.254	3.84	2.63
CCTGCTAGGTCATGGTCAGCGAATCTACAGTATG	3.76	-0.0271	-0.639	2	1.18	-0.875	2.26	-0.334	4.09	3.29
CGAACTAGGTCATTGACAGGACAATGAATAGTAA	8.41	3.96	1.94	1.77	2.07	0.487	2.45	0.188	3.77	2.88
CGAACTACGTCATCCAGGACAGTGAATACATTGA	0.155	0.664	1.1	0.384	-0.0551	0.144	0.358	0.377	-0.0115	-0.0588
CCAGACAGGTGAGAAGGTAACTCAGCCTCGATTA	0.964	-0.28	-0.249	1.03	0.228	0.138	0.486	0.698	0.666	0.841
CAAACTAGTTCAAGAGGTCAAAGTCCGCTTCCCG	2.96	-0.123	0.442	5.22	5.97	5.56	6.53	2.22	4.52	4.85
CAAACTAGGTCACAAAAGGTCAAAGTCGAATGAC	8.79	3.52	2.98	6.01	6.68	3.59	7.57	3.85	5.37	5.82
ATATGTAGGTTACATCCGGGTCATCCAGGCTATG	7.51	3.31	2.5	2.45	3.45	1.14	3.67	0.961	2.3	3.26
CCTTACGGGTCAAGGTTATAGCCCGGGTGGTACG	3.44	-0.234	-0.862	1.69	3.43	0.303	4.46	0.676	4.33	3.8
ACGCGGAGGACAAAGGTCAGAGCTACGCCAGTGA	3.08	-0.183	-0.911	2.67	3.88	0.273	5.05	0.759	4.48	4.11
CGTCCAAAGTCAAAGGTCAGTGAAGAGATGACGG	2.41	0.349	0.905	3.27	3.97	0.811	5.61	1.11	4.53	4.29
ATCGAAAGGTCCAAGGTGAGTATACCCACCCGAA	0.666	0.0343	0.185	0.369	0.0935	-0.107	0.511	0.706	1.49	0.938
TCTCGGAGGACACAAAGGTCAGAGCTTTCCAGAG	2.39	-0.467	-0.672	2.65	4.46	3.76	4.59	1.37	4.22	4.77
AATACAGGGTCATCGTACGCCAGAGTACGCACAG	4.44	3.9	1.45	3.42	4.53	0.995	5.47	1.81	4.45	3.46
TGAATGAGGTTAAATATCAGGGAACGTGGCGTCG	2.35	0.916	0.956	0.766	1.35	0.413	1.91	0.347	2.17	0.735
AGAATGAGGTCATACGTAGATCAGGGAAGAAAGT	6.69	1.6	2.79	2.06	4.89	1.94	5.04	1.17	4.84	3.6
AACGAAAGGTCGAAGGTGAGTATACCCACCCGAA	2.16	0.625	-0.0943	0.991	3	-0.293	4.48	0.698	3.79	2.48
AGTCAAAGTGCATCTAGGTAACGTAAGATATGCT	2.46	0.878	0.653	0.197	0.516	0.154	0.595	-0.00454	1.53	0.456
TAGCCTAGGTCATGCGGCCCAGTATAGTGTCGGC	2.78	-0.45	-0.404	0.605	1.27	-0.926	2.1	-0.495	3.72	2.78
CGAACTAGGTCGTCCAGGACAGTGAATACATTGA	4.97	0.213	0.237	-0.545	0.256	-0.263	0.281	-0.365	1.14	0.392
AATACAAGGTCATCGTAGGCCAGAGTACGCACAG	4.7	0.979	1.37	2.81	4.87	2.13	4.63	1.33	5.15	4.19
CCTTACGGGTCACTCCAGGTTATATCATCGGAGT	3.56	0.671	-0.354	1.62	5.16	0.444	3.62	0.321	3.69	3.31

Sequence	PBM binding z-score [1]	PBM binding z-score [2]	PBM binding z-score [3]	PBM binding z-score [4]	PBM binding z-score [5]	PBM binding z-score [6]	PBM binding z-score [7]	PBM binding z-score [8]	PBM binding z-score [9]	PBM binding z-score [10]
CCTTACGGGTTACTCCAGGTTATAGCATCGGAGT	0.994	0.298	-0.838	0.398	2.52	0.558	1.68	0.599	1.02	0.561
CGAACTAGGTCACCCAGGACAGTGAATACATTGA	8.55	3.12	2.38	2.12	1.88	1.13	2.54	1.21	4.25	3.34
CCTTACGGGTAACGAGGTTATAGCACGACGAGCG	1.82	-0.344	-1.05	0.604	0.822	0.153	1.3	0.476	0.589	0.484
TAGCCTAGGTCGTTCAGGGGCCAGTATAGAAAGC	0.847	-0.279	-0.473	0.19	0.589	-0.665	1.18	-0.836	1.63	1.63
AGAATGAGGTTAAGTTCAGGGAAACAGAATACAT	3.33	1.62	0.811	1.08	3.31	1.91	3.03	0.895	3.17	2.6
CGAACTAGGTCATCCAGGTCAGTGAATACATTGA	8.34	6.69	1.38	4.66	3.99	7.58	3.63	1.17	4.3	4.14
CGTTCAAGGTCAAAGGTCAGTGAAGAGATGACGG	6.57	2.57	1.79	6.36	7.19	3.57	8.99	5.48	5.89	5.42
TCTTGTAGATCAATAGAAGTTAAGAAAGTGCGCT	0.217	0.211	1.07	0.551	0.615	0.29	0.734	0.368	0.0854	-0.511
ATATGTAGGTTAGCTGAGGTCATTCAGACTAGGC	6.48	2.26	1.4	3.04	6.68	6.09	4.95	1.7	3.34	4.04
AATACAGGGTGACTAGGCCAGAGTAGGTACGAAT	3.48	1.24	0.872	0.246	0.11	0.336	0.341	0.259	0.856	0.729
CGTCAAAGATCAAGGTAACGTAACAGAAAGCAGC	0.642	0.647	0.471	0.374	0.00649	-0.253	0.485	0.251	0.252	-0.124
ATATGTAGGTTACCTGGGGTCATTCAGACTAGGC	7.26	2.71	1.81	2.87	6.79	4.76	5.89	0.968	3.18	4.13
TTACCAAGGTGAAAGGTCGTTGCTGCACGCCTTG	5.07	0.655	0.268	1.88	3.88	0.364	5.58	-0.419	3.14	2.59
CCTACTGGGCCACGAAAGGCCATTGATTCAGTGA	5.01	-0.487	-0.189	0.0675	0.149	-0.378	0.18	-0.712	1.18	1.36
AATAAAGGGTCATCGTAGGCCAGAGTACGCACAG	4.41	1.5	1.46	5.38	5.11	1.02	5.67	3.37	5.11	4.11
TCTTGTAGATCAACAGGAGGTTAATAAAGATCGA	0.851	0.688	0.752	0.0813	0.776	-0.162	1.23	0.176	0.533	0.497
ATATGTAGGATAGCTGGGGTCATTCAGACTAGGC	2.82	0.891	1.52	5.47	5.76	2.24	5.49	1.21	2.54	3.16
TACCCTAGGTCATTCAGGGGCCAGTATAGAAAGC	3.23	-0.205	0.64	2.57	2.68	0.936	3.65	0.569	4.13	3.8
CCTAGCAGGCCAATCTAGGTCACTCAAGGCTTGA	5.19	-0.0838	-0.865	0.707	1.51	-0.261	1.37	-0.161	2.02	2.68
CCTACTGGGCCAAAAAGTTCATTGATGCCGATAA	2.64	-1.13	-0.236	1.35	2.98	9.58	1.23	0.294	2.24	2.64
ACTTAAGGGTCAACGAGGTTATAGCACGCGTATA	4.06	2.52	3.33	4.43	6.26	6	6.74	2.01	5.29	4.31
TCTATTAGTTGATTAGGGCAACCGAAACAGCGGA	1.84	0.572	0.488	1.34	0.609	0.491	1.03	1.33	0.953	0.738
GCTGCTAGGTCAACTGATGGTCACCTAAAGCTCG	4.59	-0.0462	-0.599	1.66	2.06	-0.358	3.26	0.182	4.24	3.93
CAAACTAGGTCACAGTGGTCAAAGTCCGTGCGTA	9.05	2.06	1.68	2.21	2.03	-0.0834	2.51	0.000573	4.08	3.62
